Only some compounds are listed: those with a hit (about 3.7% of all), similar ones and a draw of the others.
RGS4 inhibitor – inhibitors of human regulator of G protein signaling 4. Transcreener GDP fluorescence polarization, RGS4-accelerated GTP hydrolysis. Potency, µM (highest dose often 114 µM), hits mostly inhibitors. 0.039% of 390,000 active. AID 504845; also: nearly all actives have a fitted effect of over 75% in size
Target sequence (P49798 whole entry, looked up): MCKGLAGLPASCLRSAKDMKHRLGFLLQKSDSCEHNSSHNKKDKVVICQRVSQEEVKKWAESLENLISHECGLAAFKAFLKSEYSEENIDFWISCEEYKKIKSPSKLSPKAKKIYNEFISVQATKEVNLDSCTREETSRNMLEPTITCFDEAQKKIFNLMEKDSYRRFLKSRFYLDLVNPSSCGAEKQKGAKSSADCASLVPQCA
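MLSMR compounds (23 nl, pin-transferred) preincubated 10 min at room temperature with a 500nM (2x) first reagent, then RGS4 at 900nM (2x) plus Transcreener GDP mix added; fluorescence polarization (620/688 nm) read before and after 90 min at 30 °C.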
BRCA1 expr up – increases BRCA1 expression. MCF7-BRCA1-FFLuc reporter, luminescence, 48 h; response scale: scaled: vehicle 0%, 10 µM genistein 100%. Potency, µM (series often up to 46.1 µM), hits mostly activators. 1.1% of 380,000 active; also: nearly all actives have a fitted effect of over 80% in size
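Using MCF7 cells harboring a BRCA1 firefly luciferase reporter, plated 2 h before compound pinning, the screen measured luminescence after 48 h incubation. Responses were normalized to DMSO and 10 microM genistein, then fitted for concentration-effect.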
PTHR1 ag – PTHR1 (human) receptor agonism; Q03431; HEK293 GP2 PTHR1 cells, GloSensor cAMP luminescence, 1 h; Potency, µM (highest dose often 115 µM), usual class: activators; 0.075% of 410,000 active; AID 743266; also: nearly all actives have a fitted effect of over 55% in size
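HEK-293-derived GP2 cells expressing PTHR1 and a GloSensor cAMP reporter, 3,000/well, plated overnight, given luciferin plus IBMX (each 0.5 mM as added) for 1 h at 37 °C, then compound for 1 h at 37 °C. Luminescence was read after 15 min at room temperature.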
B2AR arrestin – recruits beta-arrestin to the human beta2-adrenergic receptor; P07550; beta-arrestin recruitment to beta2AR, cell-based reporter; Potency, µM (top dose mostly 46.1 µM), usual class: activators; 0.02% of 330,000 active; AID 492947; also: nearly all actives have a fitted effect of over 65% in size
DRD3 antagonist – blocks the human D3 dopamine receptor. D3R cells, DiscoveRx beta-arrestin luminescence, antagonist mode; active compounds read low. AID 652054. max response, negative = inhibition, %. P35462. 2.5% of 360,000 active; in the data active = max response below about -50%; inconclusive = no clear call, values can overlap the other calls
Target sequence (P35462 whole entry, looked up): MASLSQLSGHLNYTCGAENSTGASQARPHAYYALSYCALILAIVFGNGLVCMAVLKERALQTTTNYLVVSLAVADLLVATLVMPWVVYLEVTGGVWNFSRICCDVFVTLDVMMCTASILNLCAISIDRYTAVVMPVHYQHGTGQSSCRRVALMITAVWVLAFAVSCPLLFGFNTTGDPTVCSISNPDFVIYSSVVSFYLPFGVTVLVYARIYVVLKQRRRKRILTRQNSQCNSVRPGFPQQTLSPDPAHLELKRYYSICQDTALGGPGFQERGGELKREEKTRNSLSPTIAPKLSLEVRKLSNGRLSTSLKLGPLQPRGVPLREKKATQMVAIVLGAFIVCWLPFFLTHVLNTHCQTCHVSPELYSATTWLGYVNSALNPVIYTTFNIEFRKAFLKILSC
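Cells plated overnight at 1500 cells/well, then exposed to library compounds with dopamine controls for 90 minutes at 37 degrees C. DiscoveRx reagent added for 30–60 minutes at room temperature; luminescence read, quantitative HTS format.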
DRD3 agonist – agonists of human D3 dopamine receptor. 0.58% of 410,000 active. P35462. AID 652048. D3R DiscoveRx beta-arrestin cells, luminescence, 90 min. max activation, %; in the data active = max activation above about 30%
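Agonist-mode cell screen: cells plated at 1500/well and incubated overnight at 37 °C, then exposed to library compounds for 90 min at 37 °C. Detection reagent was added for 30–60 min at room temperature, and luminescence was read.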
Of the large screens only hits and unclear results are named; the others gave an inactive call. Unless noted, calls follow the shape of the dose curve; as a rule, active = well fitted curve in the direction sought with a large enough effect; inconclusive = small, poorly fitted or top-dose-only effect, or another doubt; inactive = no such curve, though single readings can be large; an effect the other way counts as inactive or inconclusive.

COC(=O)C[C@H]1C=C[C@H](NC(=O)Cc2ccccc2)[C@@H](CO)O1	none (no result: RGS4 inhibitor, BRCA1 expr up, B2AR arrestin)
O=[N+]([O-])c1cccc(NC(=S)NCCc2ccccc2)c1	DRD3 antagonist -70.8
Nc1ccc(N2CCN(CCCCN3C(=O)C4CCCN4C3=O)CC2)cc1 (stereo not drawn)	none
COCCNC(=O)CCC1CCN(C/C=C/c2ccccc2OC)CC1	PTHR1 ag inconclusive, DRD3 antagonist -56
Cc1c(C(=O)N/N=C/c2cccs2)nnn1-c1nonc1N	DRD3 agonist 36
CCc1ccc2[nH]c3nc(SCC(=O)NNC(=O)c4ccc(C(C)(C)C)cc4)nnc3c2c1	DRD3 agonist 39
COc1ccc(OC)c(N(CC(=O)Nc2cccnc2)S(=O)(=O)c2ccccc2)c1	none
O=[N+]([O-])c1cc(C(F)(F)F)ccc1NC1CCN(Cc2ccccc2)C1 (stereo not drawn)	DRD3 antagonist -74
CCOC(=O)/C=C1/SCC(=O)N1CC(=O)Nc1ccccc1OC(F)F	none (no result: B2AR arrestin)
O=C(CSc1ccc(-c2cccnc2)nn1)Nc1ccc(F)cc1	DRD3 antagonist -63
CCOc1cc(C(=O)N/N=C/c2ccoc2)cc(OCC)c1OCC	DRD3 antagonist -70
Cc1ccc(CCNC(=O)c2cc3sccc3n2Cc2ccc(C)cc2)cc1	none (no result: B2AR arrestin, DRD3 antagonist)
Cn1c2ccccc2c2nnc(SCC(=O)Nc3cccc(C(=O)O)c3)nc21	RGS4 inhibitor inconclusive
C=C[C@]1(C)C[C@@H](OC(=O)CSC(C)(C)CNC(=O)[C@H](N)C(C)C)[C@]2(C)[C@H](C)CC[C@]3(CCC(=O)[C@H]32)[C@@H](C)[C@@H]1O	none (no result: RGS4 inhibitor, BRCA1 expr up, PTHR1 ag, B2AR arrestin, DRD3 antagonist)
CCOc1ccc(NC(=O)CN(C)Cc2ccc3c(c2)OCO3)cc1S(=O)(=O)N1CCCC1	DRD3 antagonist -68.2
O=[N+]([O-])c1ccccc1/C=N/N1CCN(Cc2ccccc2)CC1	BRCA1 expr up inconclusive, DRD3 antagonist -67
CCOC(=O)/C(=C\c1ccc(Cl)cc1)c1nc2sc(C)c(C)c2c(=O)[nH]1	RGS4 inhibitor inconclusive, DRD3 antagonist -63.0
Cc1nc2c(cc1N)nc(C)n2Cc1ccccc1	DRD3 antagonist -51
COc1ccc(NC(=O)Cc2csc(C)n2)cc1	none (no result: BRCA1 expr up, B2AR arrestin, DRD3 antagonist)
Cc1ccccc1N1CCN(CCCCN2C(=O)C3CCCN3C2=O)CC1 (stereo not drawn)	DRD3 antagonist -84
O=C(O)COc1ccc(OCCNC[C@@H](O)COc2ccccc2)cc1	none (no result: BRCA1 expr up, PTHR1 ag, B2AR arrestin, DRD3 antagonist, DRD3 agonist)
COc1ccc(OC)c(NC(=O)C2(C)CCN2CCc2ccccc2)c1 (stereo not drawn)	none (no result: RGS4 inhibitor, B2AR arrestin)
O=C(NNc1ccc([N+](=O)[O-])cc1)c1ccccc1Cl	DRD3 antagonist inconclusive
Oc1cccc(Nc2cc(-c3ccccc3)ncn2)c1	none (no result: BRCA1 expr up, B2AR arrestin, DRD3 antagonist)
COc1ccc(/C=C/CN2CCCC(CCC(=O)NCc3ccc(F)c(F)c3)C2)cc1 (stereo not drawn)	DRD3 antagonist -55
COc1ccc(/C=C/c2cnccn2)cc1OC	none (no result: RGS4 inhibitor, PTHR1 ag, B2AR arrestin, DRD3 antagonist, DRD3 agonist)
Cc1cc(C(=O)NCc2ccco2)no1	none
O=C(COc1cccnc1[N+](=O)[O-])Nc1cccc(S(=O)(=O)N2CCOCC2)c1	none
O=C(c1cc(-c2ccccn2)nc2c(Cl)cccc12)N1CCN(C(=O)C2CCCO2)CC1 (stereo not drawn)	DRD3 antagonist -51
Cc1onc(-c2c(F)cccc2Cl)c1C(=O)NCc1ccccn1	none
CCn1c(=O)c([N+](=O)[O-])c(NCC(O)c2ccccc2)c2ccccc21 (stereo not drawn)	none
COc1ccc(-c2csc(C(C)(O)c3cccc(F)c3)n2)cc1OC (stereo not drawn)	none (no result: RGS4 inhibitor, B2AR arrestin)
CC1C2CC(C(CN(C)C)/C2=N/O)C1(C)C (stereo not drawn)	none
O=S(=O)(c1cccs1)N1CCC(CO)(Cc2cccc(F)c2)CC1	none
Cc1ccccc1S(=O)(=O)NC(=O)C1(C)CCN1C(=O)c1c(C)noc1C (stereo not drawn)	none (no result: RGS4 inhibitor, B2AR arrestin)
C#CCOCCOCCOCCNc1nc(N2CCN(C(=O)Cn3cc(CCO)nn3)CC2)nc(N2CCN(C(=O)[C@H](Cc3ccc(O)cc3)n3cc(CCO)nn3)CC2)n1	DRD3 antagonist inconclusive, DRD3 agonist 47 (no result: B2AR arrestin)
O=C(Oc1ccc(C(=S)N2CCOCC2)cc1)c1ccc([N+](=O)[O-])cc1[N+](=O)[O-]	none
CCCOc1cc(C)c(S(=O)(=O)N2CCOCC2)cc1C	none (no result: RGS4 inhibitor, BRCA1 expr up, PTHR1 ag, DRD3 antagonist, DRD3 agonist)
COc1ccc2nc(NC(=O)CSc3ccccc3)sc2c1	BRCA1 expr up 10µM
CCNC(=O)C1(C)CCN1CCC(=O)c1ccc(Br)cc1 (stereo not drawn)	DRD3 agonist 73 (no result: RGS4 inhibitor, B2AR arrestin)
O=c1c2ccccc2oc2cc(NCCCn3ccnc3)ccc12	BRCA1 expr up inconclusive
COc1ccc(-n2ccnc(NCc3cccs3)c2=O)cc1OC	none (no result: B2AR arrestin, DRD3 antagonist)
O=[N+]([O-])c1ccc(Cl)c(/C=N/N2CCN(Cc3ccccc3)CC2)c1	none
C=CCn1c(SCC(C)=O)nc2scc(-c3ccc(C)o3)c2c1=O	RGS4 inhibitor inconclusive, BRCA1 expr up 13µM
CCOC(=O)C1=C(Nc2ccccc2)CSC1	none (no result: RGS4 inhibitor, B2AR arrestin)
Cc1ccc(NC(=O)c2cccc(N3CCCS3(=O)=O)c2)cc1C	none (no result: BRCA1 expr up, B2AR arrestin, DRD3 antagonist)
CCN1C(=O)[C@H]2[C@@H](c3ccc(-c4ccccc4)c(OC)c3)N[C@@](CC(C)C)(C(=O)OC)[C@H]2C1=O	DRD3 antagonist -51
CCN1C(=O)[C@H]2[C@@H](c3ccc(-c4ccc(OC)cc4)c(OC)c3)N[C@@](CC(C)C)(C(=O)OC)[C@H]2C1=O	none
COc1ccc(S(=O)(=O)NCC2(N3CCOCC3)CCCCC2)cc1OC	none
Clc1ccc(CN2CCC(Cc3ccccc3)CC2)cc1	DRD3 antagonist -95.7
CCOC(=O)[C@H](CS)NCCN[C@@H](CS)C(=O)OCC	none (no result: RGS4 inhibitor, BRCA1 expr up, PTHR1 ag, B2AR arrestin, DRD3 antagonist)
CCOc1ccccc1CNC(=O)CCCn1c(=O)c2cccn2c2cccnc21	none (no result: BRCA1 expr up, B2AR arrestin, DRD3 antagonist)
COc1ccc(C2=NOC(Cn3nc(C(=O)O)cc3-c3ccccc3)C2)cc1 (stereo not drawn)	none
O=C(OCc1nnc(-c2ccccc2)o1)c1ccc(S(=O)(=O)NCc2ccco2)cc1	DRD3 antagonist -78
Cc1c(C(=O)N2CCN(C)CC2)oc2ccc(Br)cc12	BRCA1 expr up 13µM, DRD3 antagonist inconclusive
COC(=O)c1cccc(S(=O)(=O)N2CCN(c3nc4ccccc4s3)CC2)c1	DRD3 antagonist -68
COc1ccccc1NC(=O)COc1ccccc1C(=O)c1cnn(-c2ccccc2)c1	BRCA1 expr up 13µM
COc1ccc(CNC(=S)N/N=C(/C)c2ccccc2)cc1	BRCA1 expr up 7.08µM
COc1ccc2c(c1)C(=O)C1(CC2)OC1c1cccnc1 (stereo not drawn)	none (no result: RGS4 inhibitor, B2AR arrestin)
CN(C)S(=O)(=O)c1cccc(C(=O)NCC(=O)NC2CCN(Cc3ccccc3)CC2)c1	none
CCOC(=O)c1c(NC(=O)CSc2ncccn2)sc2c1CCN(Cc1ccccc1)C2	DRD3 antagonist -81
CC(C)C[C@@H]1NC(=O)[C@H](CCCN)NC(=O)[C@H](C(C)C)NC(=O)[C@@H]2CCCN2C(=O)[C@@H](Cc2ccccc2)NC(=O)[C@H](CC(C)C)NC(=O)[C@H](CCCN)NC(=O)[C@H](C(C)C)NC(=O)[C@@H]2CCCN2C(=O)[C@@H](Cc2ccccc2)NC1=O	DRD3 agonist 30.9 (no result: RGS4 inhibitor, BRCA1 expr up, PTHR1 ag, B2AR arrestin, DRD3 antagonist)
CC(C)CCN(C(=O)Nc1ccc(Cl)cc1)C1CCN(C(C)C)CC1	DRD3 antagonist -59
COc1ccccc1/C=C/CN1CCC(Oc2cc(C(=O)NC3CC3)ccc2OC)CC1	DRD3 antagonist -77
CCn1nccc1NC(=O)c1csc([C@@H]2O[C@H](CO)[C@H](O)[C@H](O)[C@H]2O)n1	DRD3 antagonist inconclusive, DRD3 agonist 37 (no result: RGS4 inhibitor, B2AR arrestin)
CC1CCN(CCCn2c(=S)[nH]c3ccccc3c2=O)CC1	none
CCOC1=C2CN(S(=O)(=O)c3ccc(C)cc3)[C@@H](c3cccs3)C[C@H]2[C@H]2C(=O)N(c3ccccc3)C(=O)[C@H]2C1	none (no result: RGS4 inhibitor, B2AR arrestin)
